# According to ChEMBL document CHEMBL3988442, “University of Dundee, Small-Polar-MMV Screening Library” (2021):
# In all, about 66,000 compounds went through this assay and about 960 (1.5%) showed an effect of 50% or more. For the sample, strong results were picked, then their nearest neighbours and some compounds at random.
# System: Trypanosoma brucei
# Test: Trypanosoma brucei 72 hour study
# Format: functional, organism-based
# Design: scale not given: in the data most compounds retested in dose-response had high values
smiles,measurement,setting,value
CCOCCC(=O)N1CCc2cccc(S(=O)(=O)N3CCOCC3)c2C1,Percent Effect,"30 µM, 30.03 µM",-15.51%
CS(=O)(=O)c1ccccc1NCc1ccc(Cn2ccnc2)cc1,Percent Effect,"30 µM, 30.03 µM",-15.33%
CN(Cc1ccccn1)C1CC2(CCN(Cc3cccnc3)CC2)C1.O=C(O)C(F)(F)F.O=C(O)C(F)(F)F.O=C(O)C(F)(F)F,Percent Effect,"30 µM, 30.03 µM",-16.66%
CCNCc1ccc(OCc2ccc3c(c2)OCCO3)cc1.Cl,Percent Effect,"30 µM, 30.03 µM",-18.34%
CNCc1ccc(OCc2ccc3c(c2)OCCO3)cc1.Cl,Percent Effect,"30 µM, 30.03 µM",-35.77%
CCCNCc1ccc(OCc2ccc3c(c2)OCCO3)cc1.Cl,Percent Effect,"30 µM, 30.03 µM",56.18%
Cc1c(C(=O)N2CCCC(n3cccn3)C2)nnn1-c1ccccc1 (stereo not drawn),Percent Effect,10 µM,-41.06%
same,Percent Effect,"30.3 µM, […]",-3.586%
CNC(=O)CN1CCCC12CCN(Cc1c[nH]cn1)CC2.O=C(O)C(F)(F)F.O=C(O)C(F)(F)F,Percent Effect,"30 µM, 30.03 µM",-41.63%
Cc1ccc(-c2ccc(CC3NCCN(C)C3=O)cc2)cc1.Cl (stereo not drawn),Percent Effect,"30.3 µM, […]",-13.76%
Cc1ccc(OCc2nnc(SCC3CCCN(C)C3)o2)cc1 (stereo not drawn),Percent Effect,"30.3 µM, […]",-4.572%
Cc1ccc(CN2C[C@@H]3COC[C@@H](CC(=O)N4CCOCC4)[C@@H]3C2)s1.O=C(O)C(F)(F)F,Percent Effect,"30 µM, 30.03 µM",-11.98%
COc1ccc(CN2CC(=O)N(c3ccc(C)cc3)CC2C)cc1O (stereo not drawn),Percent Effect,"30 µM, 30.03 µM",-20.88%
NC(=O)C1CN(C(=O)Nc2cc(Cl)cc(Cl)c2)CCO1 (stereo not drawn),Percent Effect,"30 µM, 30.03 µM",103.3%
Br.O=C(CN(C1=NCCCC1)c1ccccc1)c1ccccc1,Percent Effect,"30 µM, 30.03 µM",-30.63%
C=Cc1ccc(CN2CCCC3(CNC(=O)c4ccccc4O3)C2)cc1 (stereo not drawn),Percent Effect,"30.3 µM, […]",79.56%
Cc1cc(N2CCc3cncnc3C2)n2nc(C(F)(F)F)nc2n1,Percent Effect,"30 µM, 30.03 µM",-22.1%
Cc1nn(-c2ccccc2)c(C)c1CC(=O)NC1CC(=O)N(C)C1 (stereo not drawn),Percent Effect,"30 µM, 30.03 µM",-14.36%
CC1=N[C@@]2(CC[C@@H]3CN(Cc4ccccc4)C[C@@H]32)C(=O)N1CC1CC1.O=C(O)C(F)(F)F,Percent Effect,"30.3 µM, […]",-40.35%
Cc1nc[nH]c1CN1CCN(C(=O)CCC(F)(F)F)[C@H]2CS(=O)(=O)C[C@H]21,Percent Effect,"30 µM, 30.03 µM",50.6%
CC1(C(=O)N2CCOCC2)CNCCO1.Cl (stereo not drawn),Percent Effect,"30.3 µM, […]",-3.709%
Cc1cc(COC(=O)[C@@H]2Cc3ccccc3CN2S(C)(=O)=O)no1,Percent Effect,"30 µM, 30.03 µM",77.9%
Cc1cc2c(=O)n3c(nc2s1)CCN(C(=O)c1nn(C)cc1Cl)CC3,Percent Effect,"30.3 µM, […]",-11.28%
CCN(Cc1ccncc1)c1cc(C2CCNCC2)nc(C)n1,Percent Effect,"30 µM, 30.03 µM",-25.3%
N#Cc1c(Cl)nsc1NCc1ccnc(OCC(F)(F)F)c1,Percent Effect,"30 µM, 30.03 µM",-8.155%
Cc1csc2nc3n(c(=O)c12)CCN(Cc1ccccn1)CC3.Cl,Percent Effect,"30.3 µM, […]",-40.83%
CCN(Cc1ccco1)C(=O)c1cc(OC)c2c(c1)OCCO2,Percent Effect,"30 µM, 30.03 µM",34.74%
COc1ccc2c(c1)CN(c1nc(C)cc(C)n1)CC2,Percent Effect,"30.3 µM, […]",100.3%
Cn1cc(C2CCCN2C(=O)c2cnc(C3CC3)s2)cn1 (stereo not drawn),Percent Effect,"30 µM, 30.03 µM",-42.9%
Cc1nc(C)n(C2CCCN(C(=O)c3cscn3)C2)n1 (stereo not drawn),Percent Effect,"30.3 µM, […]",-21.61%
CN(C)C(=O)COCC1CN(S(C)(=O)=O)Cc2ncn(C)c21.O=C(O)C(F)(F)F (stereo not drawn),Percent Effect,"30.3 µM, […]",-29.75%
O=C(NCC1OCCc2cn(CC3CC3)nc21)c1ccsc1 (stereo not drawn),Percent Effect,"30 µM, 30.03 µM",104.3%
COCCN1CCn2c(CN(C)C(C)C)cnc2C1.O=C(O)C(F)(F)F.O=C(O)C(F)(F)F,Percent Effect,"30.3 µM, […]",0.5782%
O=C(O)C(F)(F)F.O=C(c1ccnnc1)N1C[C@H](Oc2ccccn2)[C@H]2OCCC[C@H]21,Percent Effect,"30.3 µM, […]",-55.97%
c1ccc2c(c1)CCN(c1nc(-c3ccncc3)nc3c1CCNC3)C2,Percent Effect,"30 µM, 30.03 µM",-16.52%
O=C(c1ccc[nH]1)N1CCCC(c2cc(C(F)(F)F)[nH]n2)C1 (stereo not drawn),Percent Effect,"30 µM, 30.03 µM",38.21%
Cc1nn(C)cc1CNCc1ccc(N(C)C)cc1,Percent Effect,"30.3 µM, […]",-17.42%
O=C(Nc1cccc(CN2CCOC2=O)c1)N1CCCCCC1,Percent Effect,"30 µM, 30.03 µM",-56.22%
CCOC(=O)[C@]12CCCN(Cc3ccco3)C[C@H]1CN(S(C)(=O)=O)C2.O=C(O)C(F)(F)F,Percent Effect,"30.3 µM, […]",4.884%
CC(=O)N1CCN(C(=O)c2cnc(OC(C)C)c(Cl)c2)CC1,Percent Effect,"30.3 µM, […]",-3.997%
CN(C)Cc1cn2c(n1)CN(C(=O)Cc1ccsc1)CC2.O=C(O)C(F)(F)F,Percent Effect,"30 µM, 30.03 µM",-42.4%
Cc1ccsc1CN1CCC(n2cc(C(O)c3ccccc3)nn2)CC1 (stereo not drawn),Percent Effect,"30.3 µM, […]",-15.95%
C[C@@H](N)C(=O)N1CC2(CCNCC2)c2cc(Cl)ccc21.Cl.Cl,Percent Effect,"30.3 µM, […]",51.33%
COCCNC(=O)N1CCCC1COc1ccccc1 (stereo not drawn),Percent Effect,"30.3 µM, […]",-9.999%
COc1cccc(Nc2nc(C3CCCNC3)c3sc(C)c(C)n23)c1.Cl (stereo not drawn),Percent Effect,"30.3 µM, […]",2.239%
O=C(O)C(F)(F)F.O=C(c1ncccn1)N1C[C@H]2CCC[C@@]2(COCc2ccncc2)C1,Percent Effect,"30 µM, 30.03 µM",14.62%
Cc1ccc(C2COCCN2C(=O)c2ccc(N(C)C)cc2)o1 (stereo not drawn),Percent Effect,"30 µM, 30.03 µM",5.525%
CC(C)CN1CCC(NC(=O)c2ccc(F)cc2I)CC1,Percent Effect,"30 µM, 30.03 µM",77.98%
CN(Cc1cccnc1)C1CC2(CCN(c3ncccn3)CC2)C1.O=C(O)C(F)(F)F.O=C(O)C(F)(F)F,Percent Effect,"30.3 µM, […]",-50.17%
CCC(C)NC(=O)c1nnn(-c2cccc3c2CCN(C)C3)c1C (stereo not drawn),Percent Effect,"30 µM, 30.03 µM",31.65%
O=C(Cc1ccccc1F)N1CCCCC1c1ccn2ccnc2n1 (stereo not drawn),Percent Effect,"30.3 µM, […]",-17.08%
O=C(NCCCn1ccccc1=O)c1cnc(-c2ccsc2)s1,Percent Effect,"30 µM, 30.03 µM",22.57%
O=C(Nc1ccccn1)c1csc(NC2CCCC2)n1,Percent Effect,"30 µM, 30.03 µM",1.318%
